# Laboratory results reported in PubChem BioAssay (NCI).
# Compounds without any hit were thinned out: in the full panel of roughly 83,000, 20% have a hit.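 Method: cells in 96-well plates; compound added at one concentration; 48 h incubation; percent growth measured; values under 10 scored active.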 Values without a mark were called inactive. The source made the active and inactive calls.
# Key:
# Assay in all cases: NCI-60 one-dose screen, 48 h (100 = growth as untreated, 0 = no growth, -100 = all killed)
# HCT-15 colon = details: 10 µM unless noted
# SNB-75 CNS = details: 10 µM unless noted
# SNB-19 CNS = details: 10 µM unless noted
# U251 CNS = details: 10 µM unless noted
# PC-3 prostate = details: 10 µM unless noted
# SK-MEL-5 melanoma = details: 10 µM unless noted
# UACC-62 melanoma = details: 10 µM unless noted
# LOX IMVI melanoma = details: 10 µM unless noted
# SK-MEL-28 melanoma = details: 10 µM unless noted
# SK-MEL-2 melanoma = details: 10 µM unless noted
# EKVX NSCLC = details: 10 µM unless noted
# SN12C renal = details: 10 µM unless noted
# UO-31 renal = details: 10 µM unless noted
# TK-10 renal = details: 10 µM unless noted
# A498 renal = details: 10 µM unless noted
# CCRF-CEM leukemia = details: 10 µM unless noted
# MOLT-4 leukemia = details: 10 µM unless noted
# ACHN renal = details: 10 µM unless noted
# CAKI-1 renal = details: 10 µM
# HT29 colon = details: 10 µM unless noted
SMILES,growth (HCT-15 colon),growth (SNB-75 CNS),growth (SNB-19 CNS),growth (U251 CNS),growth (PC-3 prostate),growth (SK-MEL-5 melanoma),growth (UACC-62 melanoma),growth (LOX IMVI melanoma),growth (SK-MEL-28 melanoma),growth (SK-MEL-2 melanoma),growth (EKVX NSCLC) [%],growth (SN12C renal),growth (UO-31 renal),growth (TK-10 renal) [%],growth (A498 renal),growth (CCRF-CEM leukemia),growth (MOLT-4 leukemia),growth (ACHN renal),growth (CAKI-1 renal),growth (HT29 colon) [%]
COc1cc2ncnc(Oc3ccc(NC(=O)Nc4ccc(CN5CCOCC5)c(C(F)(F)F)c4)c4ccccc34)c2cc1OC,32.9%,46%,55.2%,42.6%,40%,-26.5% (active),28%,21.5%,2.47% (active),52.1%,16,8.87% (active),-11.9% (active),12.7,-11.3% (active),20.1%,-20.7% (active),,,
NC(=O)C1=C[C@H]2[C@H]3C=C[C@@]2(O)C(=O)O[C@@H]3O1,44.8%,76.7%,82%,63.1%,59.1%,60.7%,35.5%,22.9%,,42.4%,,57.6%,54.5%,,81.3%,26.9%,42.3%,44%,46.5%,
COc1ccc(Cn2cc3c(c2-c2cc(OC)c(OC)c(OC)c2)CCc2c(CO)noc2-3)cc1,17.6%,40%,30.2%,11.2%,26.5%,5.04% (active),12.7%,30.6%,54%,49.5%,45.8,30.3%,30.1%,74.5,18.2%,19.6%,16.6%,,,
O=C(CNc1cccnc1)Nc1ccc(C(=O)/C=C/c2ccc(Cl)cc2)cc1,88.6%,87.8%,101%,82.1%,89.4%,91.1%,84.9%,86%,96.4%,84.4%,95,88.7%,77.7%,106,86.9%,26.6%,,101%,,
FC(F)(F)c1cn(CC2CNC2)c2ncnc(Cl)c12,104%,109%,99.9%,105%,110%,99.5%,102%,102%,104%,103%,109,102%,102%,104,112%,86.7%,89.9%,104%,,
CC(C(=O)O)N1C(N)=NNC1c1ccccc1O (centres undefined),68.4%,74.4%,88.5%,85.9%,83.3%,85.5%,81.9%,78.3%,106%,99.7%,50.6,93.4%,66.3%,148,98.8%,82.7%,68.1%,87.3%,,
CC(=O)c1cc2c(c(O)c1C)C(=O)C(=O)c1c(O)cccc1-2,-61.3% (active),-98.2% (active),-85.9% (active),-94.5% (active),-26.4% (active),-97.9% (active),-71.6% (active),-49.2% (active),-87.2% (active),-72.7% (active),,-41.4% (active),,,-80.6% (active),0.77% (active),,-90.3% (active),-79.6% (active),
COc1cc(Cn2cc3c(c2)-c2onc(CO)c2CC3)cc(OC)c1OC,89%,82%,94.5%,,88.7%,83.3%,,94.7%,93.7%,90.2%,90.3,94.3%,68.4%,,97.5%,91.3%,95.8%,,,104
COc1ccc(/C=C2/C(=O)Nc3cc(Cl)c(-c4csc(N)n4)cc32)cc1,39.9%,37.5%,45.5%,46.3%,50.3%,19.1%,37.6%,48.6%,70.1%,35%,46.5,59.6%,55.6%,84.4,25.1%,31.7%,28.2%,,,
COc1ccc(Cl)cc1NC(=O)c1cc2c(n1C)-c1nc(NC(=O)C(C)(C)C)sc1CC2,89.4%,83.1%,106%,88.4%,71.7%,79.7%,87.7%,93.9%,92.4%,79.7%,76.2,107%,53.5%,,94%,98.5%,72.5%,,,
O=C(Cn1c2ccccc2c2ccncc21)N/N=C/c1c[nH]c2ccccc12,93.4%,31%,53.4%,19.7%,78.8%,4.85% (active),21.2%,33.3%,56.5%,95.3%,91.2,38.8%,,113,104%,43.8%,53.4%,77.7%,,
Nc1nccc2c1ccn2-c1ccc(NC(=O)c2ccc(N3CCOCC3)c(C(F)(F)F)c2)cc1,14.1%,25.7%,0.546% (active),12%,10.4%,-89.6% (active),6.43% (active),-45.3% (active),48.9%,35.3%,36.7,48.8%,-41.2% (active),,-9.64% (active),18.5%,-3.7% (active),24.3%,-25.3% (active),
COc1cc(/C=C/C(=O)N2CCC=CC2=O)cc(OC)c1OC,1.7% (active),75.7%,72.9%,68.3%,79.7%,73.8%,40.8%,10.2%,56%,74.9%,57.1,45.1%,57.7%,38.7,98.7%,15%,42.1%,-7.71% (active),,
